Common to all, as to assay: DAPPL (digital affinity profiling via proximity ligation, sequencing); 10 mM Tris-HCl pH 7.5, 50 mM NaCl, 1 mM DTT, 4% glycerol, room temperature, 30 min; GST-TFs on glutathione beads, 16-mer random dsDNA library, 0.1% formaldehyde crosslink after washing; high values mean tight binding
Holding throughout (conditions): protein: recombinant; tags: N-terminal GST; dsDNA, one strand shown

One assay has as its target T1, FLI1 (Homo sapiens, UniProt Q01543 1-452).
T1 sequence: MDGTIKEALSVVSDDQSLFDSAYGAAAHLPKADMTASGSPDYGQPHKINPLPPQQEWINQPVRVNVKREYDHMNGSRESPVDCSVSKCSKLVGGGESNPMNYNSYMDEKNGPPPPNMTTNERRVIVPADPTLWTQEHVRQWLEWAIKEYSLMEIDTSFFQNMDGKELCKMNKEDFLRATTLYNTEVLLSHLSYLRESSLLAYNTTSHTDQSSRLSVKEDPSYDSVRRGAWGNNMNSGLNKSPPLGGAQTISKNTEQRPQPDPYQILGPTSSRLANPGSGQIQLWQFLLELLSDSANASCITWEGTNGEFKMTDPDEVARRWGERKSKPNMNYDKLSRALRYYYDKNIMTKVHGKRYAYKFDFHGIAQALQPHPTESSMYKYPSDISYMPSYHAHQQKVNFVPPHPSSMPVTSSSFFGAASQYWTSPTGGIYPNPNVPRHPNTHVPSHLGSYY
The procedure, abridged:
(§1)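 Each value of binding signal is a hexamer's read frequency for a factor divided by the same hexamer's frequency in the tag-only sample. Barcoded, bead-captured GST fusions of human transcription factors made in yeast were pooled with that sample and incubated with 200 nmole of a random double-stranded 16-mer DNA library in Tris/NaCl/DTT/glycerol buffer at room temperature for 30 min. Washing, 0.1% formaldehyde crosslinking, proximity ligation, PCR and Illumina NextSeq500 sequencing followed.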

Another assay deals with T2, GABPA (Homo sapiens, UniProt Q06546 1-454).
T2 sequence: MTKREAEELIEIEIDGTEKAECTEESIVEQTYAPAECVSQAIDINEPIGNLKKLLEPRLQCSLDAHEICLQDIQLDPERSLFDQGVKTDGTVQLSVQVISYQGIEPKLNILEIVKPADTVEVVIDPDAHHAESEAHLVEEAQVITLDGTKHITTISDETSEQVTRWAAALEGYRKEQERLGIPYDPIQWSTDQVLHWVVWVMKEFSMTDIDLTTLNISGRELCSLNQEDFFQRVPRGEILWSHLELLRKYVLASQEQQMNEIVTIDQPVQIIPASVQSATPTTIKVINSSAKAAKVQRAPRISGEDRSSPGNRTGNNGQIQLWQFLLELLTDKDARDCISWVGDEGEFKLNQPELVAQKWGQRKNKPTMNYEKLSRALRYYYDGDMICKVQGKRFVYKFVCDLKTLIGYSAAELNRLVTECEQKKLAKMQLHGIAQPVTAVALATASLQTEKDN
The procedure, abridged: as §1

In another assay the target is SPI1 (Homo sapiens, UniProt P17947 1-270). Summed up:
as §1

Another assay has as its target SPIB (Homo sapiens, UniProt Q01892 1-262). The procedure, abridged:
as §1

The target of another assay is T3, FEV (Homo sapiens, UniProt Q99581 1-238).
T3 sequence: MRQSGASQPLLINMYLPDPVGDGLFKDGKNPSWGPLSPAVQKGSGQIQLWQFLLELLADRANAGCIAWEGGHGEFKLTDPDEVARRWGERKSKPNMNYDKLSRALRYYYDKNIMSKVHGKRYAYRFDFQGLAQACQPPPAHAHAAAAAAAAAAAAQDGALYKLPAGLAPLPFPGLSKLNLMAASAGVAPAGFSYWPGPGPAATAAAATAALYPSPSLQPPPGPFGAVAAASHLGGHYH
Summed up: as §1

Another assay addresses T4, SPIC (Homo sapiens, UniProt Q8N5J4 1-248).
T4 sequence: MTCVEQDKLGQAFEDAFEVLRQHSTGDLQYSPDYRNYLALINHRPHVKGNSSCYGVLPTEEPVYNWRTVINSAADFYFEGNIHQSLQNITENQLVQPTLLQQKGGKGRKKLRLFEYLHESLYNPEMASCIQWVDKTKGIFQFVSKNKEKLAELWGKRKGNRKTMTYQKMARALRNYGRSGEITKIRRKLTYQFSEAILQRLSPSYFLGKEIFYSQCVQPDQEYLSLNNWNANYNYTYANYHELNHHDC
The procedure, abridged: as §1

The next assay has as its target T5, ELK4 (Homo sapiens, UniProt P28324-2 1-405).
T5 sequence: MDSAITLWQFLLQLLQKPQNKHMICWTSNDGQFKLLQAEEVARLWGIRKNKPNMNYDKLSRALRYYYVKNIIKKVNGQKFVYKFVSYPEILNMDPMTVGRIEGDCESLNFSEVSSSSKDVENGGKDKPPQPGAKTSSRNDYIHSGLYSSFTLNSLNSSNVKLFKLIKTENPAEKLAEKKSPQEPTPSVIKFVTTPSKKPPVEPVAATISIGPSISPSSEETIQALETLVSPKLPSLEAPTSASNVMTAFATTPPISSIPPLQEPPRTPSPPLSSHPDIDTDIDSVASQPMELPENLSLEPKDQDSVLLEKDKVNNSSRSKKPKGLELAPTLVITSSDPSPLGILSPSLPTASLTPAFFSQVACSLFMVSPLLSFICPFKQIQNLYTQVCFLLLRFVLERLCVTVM
The procedure, abridged:
as §1

A further assay addresses T6, ETV2 (Homo sapiens, UniProt O00321 1-342).
T6 sequence: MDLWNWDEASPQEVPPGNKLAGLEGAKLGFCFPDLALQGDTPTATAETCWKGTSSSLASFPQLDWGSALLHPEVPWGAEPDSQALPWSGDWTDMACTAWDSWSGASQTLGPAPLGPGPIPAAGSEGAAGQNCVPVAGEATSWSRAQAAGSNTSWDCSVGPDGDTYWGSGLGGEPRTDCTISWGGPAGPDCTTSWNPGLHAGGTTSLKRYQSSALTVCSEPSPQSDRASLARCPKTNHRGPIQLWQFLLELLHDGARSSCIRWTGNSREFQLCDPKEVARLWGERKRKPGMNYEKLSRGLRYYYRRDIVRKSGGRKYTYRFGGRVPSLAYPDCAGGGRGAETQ
Summed up:
as §1

The target of a further assay is T7, ELF3 (Homo sapiens, UniProt P78545 1-371).
T7 sequence: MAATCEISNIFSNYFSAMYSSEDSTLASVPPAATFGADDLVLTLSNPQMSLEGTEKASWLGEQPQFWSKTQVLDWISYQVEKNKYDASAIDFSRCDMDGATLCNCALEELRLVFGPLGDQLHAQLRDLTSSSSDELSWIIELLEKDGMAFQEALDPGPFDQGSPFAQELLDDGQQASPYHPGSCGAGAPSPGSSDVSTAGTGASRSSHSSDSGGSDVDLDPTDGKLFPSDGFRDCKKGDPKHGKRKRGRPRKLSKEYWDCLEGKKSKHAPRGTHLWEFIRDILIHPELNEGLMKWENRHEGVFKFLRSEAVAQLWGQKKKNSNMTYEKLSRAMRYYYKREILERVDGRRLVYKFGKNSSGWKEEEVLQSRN
The procedure, abridged:
as §1

In another assay the target is ETV1 (Homo sapiens, UniProt P50549 1-477). The procedure, abridged:
as §1

In another assay the target is T8, ERF (Homo sapiens, UniProt P50548 1-548).
T8 sequence: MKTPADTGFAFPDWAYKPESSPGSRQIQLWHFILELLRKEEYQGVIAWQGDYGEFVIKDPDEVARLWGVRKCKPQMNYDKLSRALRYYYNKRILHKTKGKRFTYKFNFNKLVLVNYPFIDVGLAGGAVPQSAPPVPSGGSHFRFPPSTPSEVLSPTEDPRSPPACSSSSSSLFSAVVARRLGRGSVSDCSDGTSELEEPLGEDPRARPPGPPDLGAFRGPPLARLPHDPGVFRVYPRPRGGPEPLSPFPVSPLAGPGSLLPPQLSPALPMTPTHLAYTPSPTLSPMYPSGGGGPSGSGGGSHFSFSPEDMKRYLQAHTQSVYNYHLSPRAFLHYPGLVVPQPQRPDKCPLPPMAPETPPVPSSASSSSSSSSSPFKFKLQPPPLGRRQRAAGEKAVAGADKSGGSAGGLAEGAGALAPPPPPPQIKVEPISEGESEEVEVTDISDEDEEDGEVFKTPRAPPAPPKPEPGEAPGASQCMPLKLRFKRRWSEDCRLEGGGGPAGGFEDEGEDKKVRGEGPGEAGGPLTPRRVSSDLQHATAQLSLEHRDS
The procedure, abridged:
as §1

The next assay concerns the target T9, ETV3L (Homo sapiens, UniProt Q6ZN32 1-361).
T9 sequence: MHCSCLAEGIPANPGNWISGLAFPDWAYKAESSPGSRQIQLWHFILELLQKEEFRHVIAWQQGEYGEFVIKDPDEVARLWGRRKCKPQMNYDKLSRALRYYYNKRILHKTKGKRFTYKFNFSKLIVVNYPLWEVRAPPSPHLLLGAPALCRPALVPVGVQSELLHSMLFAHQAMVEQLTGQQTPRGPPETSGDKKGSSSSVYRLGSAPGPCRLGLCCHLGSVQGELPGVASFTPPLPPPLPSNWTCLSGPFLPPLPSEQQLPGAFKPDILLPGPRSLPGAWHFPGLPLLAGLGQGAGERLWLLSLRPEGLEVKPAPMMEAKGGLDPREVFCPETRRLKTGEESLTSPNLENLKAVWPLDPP
Summed up: as §1

The next assay concerns the target T10, ETS2 (Homo sapiens, UniProt P15036 1-469).
T10 sequence: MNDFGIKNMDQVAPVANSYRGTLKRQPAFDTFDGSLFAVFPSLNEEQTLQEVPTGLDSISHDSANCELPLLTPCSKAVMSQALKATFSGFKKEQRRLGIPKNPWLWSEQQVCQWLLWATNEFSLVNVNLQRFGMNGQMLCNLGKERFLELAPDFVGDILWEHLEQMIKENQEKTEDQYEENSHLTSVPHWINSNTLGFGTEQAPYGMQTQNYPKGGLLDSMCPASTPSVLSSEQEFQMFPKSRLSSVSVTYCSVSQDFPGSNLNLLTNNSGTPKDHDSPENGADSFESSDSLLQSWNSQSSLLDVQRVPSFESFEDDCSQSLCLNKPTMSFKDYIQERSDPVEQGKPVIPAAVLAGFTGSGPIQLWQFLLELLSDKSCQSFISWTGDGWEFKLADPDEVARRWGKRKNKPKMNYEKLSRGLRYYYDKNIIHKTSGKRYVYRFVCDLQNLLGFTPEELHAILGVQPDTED
The procedure, abridged:
as §1

Another assay deals with T11, SPDEF (Homo sapiens, UniProt O95238 1-335).
T11 sequence: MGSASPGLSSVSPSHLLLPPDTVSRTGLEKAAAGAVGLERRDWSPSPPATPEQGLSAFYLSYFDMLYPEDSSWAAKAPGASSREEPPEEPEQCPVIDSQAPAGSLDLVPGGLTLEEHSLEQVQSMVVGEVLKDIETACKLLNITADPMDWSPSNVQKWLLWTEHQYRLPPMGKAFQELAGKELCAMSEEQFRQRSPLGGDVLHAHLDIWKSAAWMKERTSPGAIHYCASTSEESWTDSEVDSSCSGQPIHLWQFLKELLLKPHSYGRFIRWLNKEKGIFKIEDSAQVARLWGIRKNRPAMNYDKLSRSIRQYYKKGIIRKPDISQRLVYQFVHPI
The procedure, abridged: as §1

The target of a further assay is T12, ETV7 (Homo sapiens, UniProt Q9Y603 1-341).
T12 sequence: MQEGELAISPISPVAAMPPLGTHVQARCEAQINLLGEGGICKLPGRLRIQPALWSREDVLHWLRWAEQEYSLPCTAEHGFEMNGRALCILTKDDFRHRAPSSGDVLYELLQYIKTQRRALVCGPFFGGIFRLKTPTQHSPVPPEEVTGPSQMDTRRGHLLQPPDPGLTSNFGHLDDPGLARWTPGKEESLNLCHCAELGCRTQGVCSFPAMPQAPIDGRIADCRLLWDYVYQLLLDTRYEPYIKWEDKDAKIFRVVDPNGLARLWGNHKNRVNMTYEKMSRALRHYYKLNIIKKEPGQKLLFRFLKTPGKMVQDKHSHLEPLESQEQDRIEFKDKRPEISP
The procedure, abridged:
as §1

Another assay has as its target T13, ELF5 (Homo sapiens, UniProt Q9UKW6-2 1-255).
T13 sequence: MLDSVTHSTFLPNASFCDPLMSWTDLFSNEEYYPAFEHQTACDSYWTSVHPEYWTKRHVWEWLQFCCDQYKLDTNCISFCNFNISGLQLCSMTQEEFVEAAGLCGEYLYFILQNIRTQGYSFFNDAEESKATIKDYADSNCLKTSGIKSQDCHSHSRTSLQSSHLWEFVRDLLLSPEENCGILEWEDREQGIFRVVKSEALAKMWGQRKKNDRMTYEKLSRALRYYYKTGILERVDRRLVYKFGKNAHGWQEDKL
The procedure, abridged: as §1

ETV1, sequence (P50549 whole entry): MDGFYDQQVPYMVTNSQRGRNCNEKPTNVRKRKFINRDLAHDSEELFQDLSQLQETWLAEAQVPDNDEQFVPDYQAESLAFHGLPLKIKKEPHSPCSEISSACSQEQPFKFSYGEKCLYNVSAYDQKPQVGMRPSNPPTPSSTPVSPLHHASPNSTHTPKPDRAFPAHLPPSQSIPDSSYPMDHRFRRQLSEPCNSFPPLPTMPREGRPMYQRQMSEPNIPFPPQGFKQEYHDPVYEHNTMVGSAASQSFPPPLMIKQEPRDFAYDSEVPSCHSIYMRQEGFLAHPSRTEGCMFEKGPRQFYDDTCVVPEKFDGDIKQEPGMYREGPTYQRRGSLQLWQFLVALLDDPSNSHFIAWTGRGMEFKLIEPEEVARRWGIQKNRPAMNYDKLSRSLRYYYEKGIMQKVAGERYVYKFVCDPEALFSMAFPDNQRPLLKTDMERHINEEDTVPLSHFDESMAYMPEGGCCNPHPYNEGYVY
SPIB, sequence (Q01892 whole entry): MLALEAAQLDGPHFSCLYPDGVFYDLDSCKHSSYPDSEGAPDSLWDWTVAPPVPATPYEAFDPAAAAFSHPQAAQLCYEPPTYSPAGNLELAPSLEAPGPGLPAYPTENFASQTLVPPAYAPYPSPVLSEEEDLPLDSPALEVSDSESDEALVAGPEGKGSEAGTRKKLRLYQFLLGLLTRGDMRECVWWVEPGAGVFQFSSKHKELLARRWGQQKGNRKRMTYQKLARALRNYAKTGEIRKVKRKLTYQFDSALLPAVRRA

For ATGCGT, the binding signal was 1.06 fold enrichment (6-mer frequency, TF over GST control) with FLI1; 1.07 fold enrichment (6-mer frequency, TF over GST control) in the assay with GABPA; 1.03 fold enrichment (6-mer frequency, TF over GST control) with SPI1; 1.03 fold enrichment (6-mer frequency, TF over GST control) with SPIB; 1.01 fold enrichment (6-mer frequency, TF over GST control) with FEV; 1.07 fold enrichment (6-mer frequency, TF over GST control) with SPIC. Moreover, the binding signal was 1.15 fold enrichment (6-mer frequency, TF over GST control) in the assay with ELK4; 1.18 fold enrichment (6-mer frequency, TF over GST control) with ETV2; 1.07 fold enrichment (6-mer frequency, TF over GST control) with ELF3; 1.02 fold enrichment (6-mer frequency, TF over GST control) with ETV1; 1.01 fold enrichment (6-mer frequency, TF over GST control) with ERF; 1.1 fold enrichment (6-mer frequency, TF over GST control) with ETV3L. The binding signal in the assay with ETS2 is 1.02 fold enrichment (6-mer frequency, TF over GST control); with SPDEF, 1.07 fold enrichment (6-mer frequency, TF over GST control); with ETV7, 1.16 fold enrichment (6-mer frequency, TF over GST control); with ELF5, 1.03 fold enrichment (6-mer frequency, TF over GST control).
